Measured values reported in PubChem BioAssay (NCATS).
Inconclusive results are not listed. Values without a mark were called inactive. Calls of active or inactive are those of the source. Calls follow the shape of the dose curve; as a rule, active = well fitted inhibition curve with a large enough effect; inconclusive = small, poorly fitted or top-dose-only effect; inactive = flat fitted curve, though single readings scatter.

experiment: P-glycoprotein substrates identified in KB-8-5-11 adenocarcinoma cell line, qHTS therapeutic library screen (AID 1346987); conditions: KB-8-5-11 (P-gp overexpressing) viability, CellTiter-Glo, 72 h; series mostly up to 44.5 µM; activity change, negative = cytotoxicity: at the top concentration; also: nearly all actives have a fitted effect of over 65% in size
Description: The ATP-binding cassette transporters P-glycoprotein (P-gp) is known to limit brain penetration of many chemotherapy drugs. […] As such, we developed a high-throughput screen (HTS) to identify substrates of P-gp from a series of chemical libraries including the National Center for Advancing Translational Sciences Pharmaceutical Collection NPC, 2,816 compounds), testing a total of 10,804 compounds, most of which have known mechanisms of action. We used the CellTiter-Glo viability assay to test library compounds against the parental KB-3-1 human cervical adenocarcinoma cell line and the colchicine-selected sub-line KB-8-5-11 that over-expresses P-gp. KB-8-5-11 cells were also tested in the presence of a P-gp inhibitor (tariquidar) to assess reversability of transporter-mediated resistance. Of the tested compounds, a total of 90 P-gp substrates were identified including 55 newly identified P-gp substrates. Substrates were confirmed using an orthogonal killing assay against HEK-293 cells transfected with P-gp. As exemplars, we confirmed that […] (cyclin-dependent kinase inhibitor); AT9283, (Janus kinase 2/3 inhibitor); ispinesib (kinesin spindle protein inhibitor); gedatolisib (PKI-587, phosphoinositide 3-kinase/mammalian target of rampamycin inhibitor); GSK-690693 (AKT inhibitor); and KW-2478 (heat shock protein 90 inhibitor) were substrates , and direct ATPase stimulation was assessed. ABCG2 was also found to confer high levels of resistance to AT9283, GSK-690693 and gedatolisib, while ispinesib, AT7519 and KW-2478 were weaker substrates.
The HeLa derivative cell line, KB-3-1, and its colchicine-selected, P-gp-overexpressing subline, KB-8-5-11 were maintained in DMEM with 10% FCS and Pen/Strep with glutamine at 37 degree C in 5% CO2. For KB-8-5-11 cells, colchicine was added to the medium at a concentration of 100 ng/mL. HEK-293 cells transfected with empty vector (pcDNA) or vector containing human ABCB1 (MDR-19) or ABCG2 (R-5) have been described previously (Robey, Lin, Qiu, Chan & Bates, 2011) and were maintained in EMEM supplemented with 10% FCS, Pen/Strep and glutamine with 2 mg/ml G418 to select for the expression of the transporter. Cultures were confirmed to be free of mycoplasma infection using the MycoAlert Mycoplasma Detection Kit (Lonza, Walkersville, MD). For the screen, assay medium was identical to culture medium except for KB-8-5-11 where colchicine was excluded from the medium.
All cell lines were plated into 1536-well plates at 500 cells/well in 5 uL media. Compounds were then pinned in dose-response using a 1536-head pin tool (Kalypsis, San Diego, CA) and plates were incubated at 37 degree C in 5% CO2 for an additional 72 h. CellTiter-Glo reagent (Promega) was dispensed into the wells, incubated for 5 min and luminescence was read on a ViewLux instrument (Perkin-Elmer). Cytotoxic compounds were defined as those that yielded a curve class of -1.1, -1.2, -2.1, -2.2, -2.3, or -2.4, a maximum response of >50% and an AC50 of < 10 uM. Cherry-picked hits from screening analysis were tested with both the KB pair of cell lines, and the pcDNA (empty vector control) and MDR-19 (P-gp overexpressing) pair were tested, in the absence and presence of tariquidar.
% is scaled to controls: 0 for no effect and ±100 for the full control effect; potency is read from the fitted curve at half-maximal effect.

Row | Compound | activity change, negative = cytotoxicity | Potency
1 | CO[C@H]1O[C@@H]2O[C@@]3(C)CC[C@H]4[C@H](C)CC[C@@H]([C@H]1C)[C@@]24OO3 | -27.5% | 
2 | [O]=[Bi][O][Bi]=[O] | -11.1% | 
3 | COc1cc2c(cc1OC)[C@@H](c1ccccc1)CN(C)CC2 | -19.3% | 
4 | S=C=Nc1ccc(N=C=S)cc1 | -5.87% | 
5 | O=C1NCCN1c1ncc([N+](=O)[O-])s1 | 2.28% [at 17.3 µM] | 
6 | C=O | 9.01% | 
7 | CNCC(O)c1ccc(OC(=O)C(C)(C)C)c(OC(=O)C(C)(C)C)c1 (stereo not given) | -10.9% [at 17.3 µM] | 
8 | Cc1cc2nc3c(=O)[nH]c(=O)nc-3n(C[C@H](O)[C@H](O)[C@H](O)COP(=O)(O)OP(=O)(O)OC[C@H]3O[C@@H](n4cnc5c(N)ncnc54)[C@H](O)[C@@H]3O)c2cc1C | 15.8% | 
9 | CCCc1ccc(C(=O)O)cc1 | -9.29% | 
10 | CC(O)[C@H]1CC[C@H]2[C@@H]3CC[C@@H]4C[C@@H](O)CC[C@]4(C)[C@H]3CC[C@]12C (stereo not given in full) |  | 6.51 µM (active)
11 | C=CC[N+]1([C@H]2C[C@H]3[C@@H]4CC[C@H]5C[C@H](O)[C@@H](N6CCOCC6)C[C@]5(C)[C@H]4CC[C@]3(C)[C@H]2OC(C)=O)CCCC1 | 9.57% | 
12 | O=C1c2ccccc2CN2C(=O)c3ccccc3CN12 | 19.9% | 
13 | O=C(CCCCCCCCCCCCC1CCCC1)Nc1ccc(S(=O)(=O)c2ccc(NC(=O)CCCCCCCCCCCCC3CCCC3)cc2)cc1 | 6.09% | 
14 | CCCCC(O)c1ccccc1 (stereo not given) | -1.04% | 
15 | CC(C)O | -10.7% | 
16 | CCC(Cc1c(I)cc(I)c(O)c1I)C(=O)O (stereo not given) | 6.03% | 
17 | CCCCCCCCCCCC(=O)OC[C@@H](O)C1OC[C@H](O)[C@H]1O (stereo not given in full) | -4.78% | 
18 | O[C@@H]([C@H](O)[C@H](O)CBr)[C@H](O)CBr | -10% | 
19 | CC[C@H](CC[C@@H](C)[C@H]1CC[C@H]2[C@@H]3CC=C4C[C@@H](O)CC[C@]4(C)[C@H]3CC[C@]12C)C(C)C | 9.97% | 
20 | Nc1nc2c(c(=O)[nH]1)N(C=O)C(CNc1ccc(C(=O)N[C@@H](CCC(=O)O)C(=O)O)cc1)CN2 (stereo not given in full) | 0.0399% [at 17.3 µM] | 

Row | Compound | activity change, negative = cytotoxicity | Potency
21 | OCC1(CO)COC(C(Cl)(Cl)Cl)OC1 | 12.6% | 
22 | C=CCN1CCCC1CNC(=O)c1cc(S(N)(=O)=O)cc(OC)c1OC (stereo not given) | -13.7% | 
23 | CC1=C(/C=C/C(C)=C/C=C/C(C)=C/C(=O)Oc2c(C)c(C)c3c(c2C)CC[C@@](C)(CCC[C@H](C)CCC[C@H](C)CCCC(C)C)O3)C(C)(C)CCC1 | -5.81% | 
24 | CN1C(=O)C[C@@H](C(=O)N[C@@H](Cc2cnc[nH]2)C(=O)N2CCC[C@H]2C(N)=O)NC1=O | 9.48% | 
25 | O=C(O)c1ccc(NC2OC[C@@H](O)[C@H](O)[C@H]2O)cc1 (stereo not given in full) | -2.08% | 
26 | CC(C)CN(C[C@@H](O)[C@H](Cc1ccccc1)NC(=O)O[C@@H]1CCOC1)S(=O)(=O)c1ccc(N)cc1 | -1.12% | 
27 | C[N@+]12CCCC[C@@H]1CCC(=C(c1cccs1)c1cccs1)C2 | -5.92% | 
28 | NC(=O)[C@H]1O[C@@H](O)[C@H](O)[C@@H](O)[C@@H]1O | -0.543% | 
29 | COc1cc(C)c(/C=C/C(C)=C/C=C/C(C)=C/C(=O)O)c(C)c1C | -31.4% | 
30 | CC(=O)N=c1sc(S(N)(=O)=O)nn1C | 5.7% [at 17.3 µM] | 
31 | C[C@H](CCC(=O)O)[C@H]1CC[C@H]2[C@@H]3[C@H](O)C[C@@H]4C[C@H](O)CC[C@]4(C)[C@H]3C[C@H](O)[C@]12C | -12.2% | 
32 | CC(=O)Oc1cc(C(F)(F)F)ccc1C(=O)O | -5.08% [at 17.3 µM] | 
33 | COc1ccc(C(=O)CCC(=O)O)c2ccccc12 | 2.42% | 
34 | Nc1ncnc2c1ncn2[C@H]1CC[C@@H](CO)O1 | 2.68% | 
35 | CCCCCc1ccc(C)cc1O | 1.52% | 
36 | CC(O)CN(C)C (stereo not given) | 3.49% | 
37 | O=C[C@H](O)[C@@H](O)[C@@H](O)[C@H](O)CO | -0.0977% | 
38 | CC(C)C[C@H](NC(=O)[C@@H](Cc1c[nH]c2ccccc12)NC(=O)[C@H](Cc1ccc(O)cc1)NC(=O)[C@H](CO)NC(=O)[C@H](Cc1c[nH]c2ccccc12)NC(=O)[C@H](Cc1cnc[nH]1)NC(=O)[C@@H]1CCC(=O)N1)C(=O)N[C@@H](CCCN=C(N)N)C(=O)N1CCC[C@@H]1C(=O)NCC(N)=O | 9.52% | 
39 | CC(C)=CCC/C(C)=C/CC/C(C)=C/CC/C=C(\C)CC/C=C(\C)CCC=C(C)C |  | inactive
40 | O.O.O.O.O.O.O.O=S(=O)([O-])[O-].[Co+2] | -9.7% | 
